Compound activity: PubChem BioAssay, several laboratories
LMP1 NFkB inh – reduces LMP1-driven NF-kappaB luciferase signal. LMP1-induced NF-kappaB luciferase reporter cells, luminescence. 350,000 tested, 0.69% active. inhibition, % at 12.5 µM; in the data active = inhibition above about 41%; inconclusive = no clear call, values can overlap the other calls;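 note: 0% = neutral control wells and 100% = reference inhibitor control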
HSF1 inhib – HSF1 inhibition. NIH3T3-HGL HSE-luciferase, MG132-induced, luminescence 8 h; hits give low values. activity change, negative = inhibition, % at 7.5 µM (by protocol). 300,000 tested, 0.77% active;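 active = more than half of replicate wells show activity change below -50%, luminescence cut by over half; inconclusive = some wells, but at most half, below -50%; inactive = no replicate well below -50%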;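 note: luciferase reports HSF-1 transcriptional activity via heat shock element; 0% = median of DMSO wells and -100% = zero luminescence signal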
TROY signal inh – TROY signaling inhibition | inhibition, % at 10 µM | 360,000 tested, 0.98% active | Q293 LMP1-TROYcd NF-kB luciferase reporter, 4 h;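 active = compounds whose plate-normalised and pattern-corrected inhibition of the luciferase reporter signal at the single screening dose is 50% or more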
TWEAK-Fn14 inh – TWEAK-Fn14 signaling inhibition; AID 1159606; TWEAK-stimulated Fn14 reporter cells, luciferase luminescence, 8 h; 360,000 tested, 2% active; inhibition, % at 10 µM; in the data active = inhibition above about 50%
HSF-1 act – increases HSF-1 driven luciferase reporter signal; NIH3T3-HGL HSF-1 luciferase reporter, MG132, 8 h; 100% = twice DMSO control signal; 300,000 tested, 1.7% active; activation, % at 9 µM;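 active = mean replicate activation of at least 50% with a set share of replicates each reaching 50%; inconclusive = only one of those two conditions met; inactive = mean below 50% and too few replicates reaching it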;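 note: 0% = median of the neutral control wells and 100% = twice that signal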
LGR2 inh – Drosophila LGR2 receptor signaling inhibition; 380,000 tested, 0.35% active; inhibition, % at 9.99 µM; HEK293 LGR2, CRE-luciferase, bursicon-stimulated, 4 h;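 active = drop in luminescence signal, shown as inhibition above about 50% in the replicate tests, limit read from the data, passing the limit was not always enough; inconclusive = probably only some replicates passing the limit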;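 note: agonist challenge used bursicon conditioned medium at about half maximal strength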
The depositor's hits bear a star; ? = inconclusive; / = not tested or not shown. The list is not random: actives were taken first. Their share in the collection is about 3.6%.

SMILES | LMP1 NFkB inh | HSF1 inhib | TROY signal inh | TWEAK-Fn14 inh | HSF-1 act | LGR2 inh
CN(CC(=O)Nc1ccccc1Cl)C(=O)COC(=O)c1ccc(Cl)nc1 | -8 | -2 | 8 | 18 | -3 | -5
Cc1ccc2nc(N3CCN(c4cccc(C)c4C)CC3)c3nnnn3c2c1 | 9 | -6 | 2 | 26 | -1 | /
O=C(CSc1ccccc1)Nc1ccc2c(c1)OCCO2 | 16 | 26 | -50 | 26 | 38 | -73
COc1ccc(-c2cn(CC[C@H]3CC[C@H](NC(=O)Nc4ccc(F)cc4)[C@@H](CO)O3)nn2)cc1 | / | / | / | / | / | -8
COc1ccccc1CNc1nc(=S)[nH]c2cc(OC)c(OC)cc12 | 1 | -7 | 8 | 3 | 24 | 31
CC(C)c1ccc(NC(=O)CNC(=O)Cn2cnc3ccccc3c2=O)cc1 | 6 | -83* | -7 | -4 | -86 | -5
CSc1nsc(SCC(=O)NCc2ccc(C)cc2)n1 | -2 | -79* | 11 | 7 | -84 | 31
NC(=S)NN=C1c2cc(Cl)ccc2-c2c1cc(Cl)cc2[N+](=O)[O-] | 8 | / | 47 | 101* | / | /
CCN(CC)CCCN(C(=O)c1ccco1)c1nc(-c2ccc(C)cc2)cs1 | -16 | -69* | -22 | 2 | -76 | -1
CCCCC(=O)N/N=C/c1ccc(Sc2cccc3cccnc23)o1 | -4 | 9 | -9 | 107* | -13 | /
C[C@@H]1CN([C@@H](C)CO)C(=O)c2cccc(NC(=O)Nc3ccc4c(c3)OCO4)c2O[C@@H]1CN(C)CC1CC1 | / | / | / | / | / | -2
Brc1ccc(OCCCOc2cccc3cccnc23)cc1 | 2 | 14 | -19 | -37 | 56* | -25
S=C(NN=C(c1ccccc1)c1ccccn1)N(Cc1ccccn1)Cc1ccccn1 | 63* | / | -4 | 34 | / | 13
O=C(CNC(=O)C1CCCCC1)NC1=NCCS1 | 2 | -88* | -14 | 1 | -90 | /
Cc1ccc(N=Nc2ccc(O)c3ncccc23)cc1C | -8 | -51* | 9 | 10 | -55 | 11
OC(COCC1CC=CCC1)Cn1cnc2ccccc21 (stereo unspecified) | 5 | -1 | -1 | 3 | -2 | /
Cc1cc(C)n(-c2ccc(NC(=O)C3CCCCN3C(=O)c3ccoc3C)cc2)n1 (stereo unspecified) | 2 | -70* | 1 | -1 | -77 | 19
Cc1ccccc1N1Cc2ccccc2C1=O | 0 | / | 19 | 2 | / | -22
Cn1cnc(S(=O)(=O)N2C[C@@H](O)COC[C@@H]3O[C@H](CC(=O)NCc4cc(F)cc(F)c4)CC[C@H]32)c1 | / | / | / | / | / | -4
Oc1nc(Nc2ccccc2)sc1/C=C1\C=Nc2ccccc21 | -115 | 74 | -41 | -13 | 101* | -99
C/C(=N\OC(=O)c1ccc(C)cc1)c1sc(C)nc1C | 7 | 3 | -70 | 6 | -6 | /
C[C@@H]1CN([C@H](C)CO)C(=O)c2cc(NC(=O)c3ccncc3)ccc2O[C@H]1CN(C)S(=O)(=O)c1ccc(Cl)cc1 | / | / | / | / | / | -12
CN(C)CC#Cc1ccc([C@@H]2[C@H]3CN(C(=O)c4ccc5c(c4)OCO5)CCCCN3[C@H]2CO)cc1 | / | / | / | / | / | 13
COc1ccc(C(=O)CN2C(=O)c3ccccc3S2(=O)=O)cc1 | / | -65* | 85* | 102* | -68 | 101*
C[C@H]1CN([C@@H](C)CO)C(=O)Cc2cc(NC(=O)CCC(F)(F)F)ccc2O[C@H]1CN(C)CC1CCCCC1 | / | / | / | / | / | 8
SMILES | LMP1 NFkB inh | HSF1 inhib | TROY signal inh | TWEAK-Fn14 inh | HSF-1 act | LGR2 inh
COc1ccccc1NC(=O)N[C@@H]1CC[C@@H](CC(=O)NCc2ccc(Cl)c(Cl)c2)O[C@H]1CO | / | / | / | / | / | 0
O=C1C(N2CCOCC2)=C(n2nnc3ccccc32)C(=O)c2ccccc21 | 65* | 33 | 14 | 45 | 48 | /
Cc1ccccc1-c1ccc([C@H]2[C@H](CO)N3C(=O)CN(C(=O)c4ccncc4)C[C@@H]23)cc1 | / | / | / | / | / | 3
COc1ccc(OC)c(-n2nnnc2SCC(=O)NCc2ccc3c(c2)OCO3)c1 | 11 | -72* | 8 | -4 | -77 | -5
Cc1ccc(SCc2[nH]nc3c2C(c2ccc(C)o2)C(C#N)=C(N)O3)cc1 (stereo unspecified) | 66* | -66* | 5 | 17 | -74 | 4
Cc1ccc(C)c(N(C(=O)c2csnn2)C(C(=O)NC2CCCC2)c2ccncc2)c1 (stereo unspecified) | -3 | -3 | 2 | -7 | 9 | 14
COc1ccc2oc(=Nc3ccccc3)c(-c3nc4ccccc4[nH]3)cc2c1 | -31 | 30 | 36 | 56* | 45 | -9
Cc1noc(C)c1NC(=O)N(C)C[C@H]1Oc2ccc(NS(=O)(=O)c3ccc(F)cc3)cc2CC(=O)N([C@H](C)CO)C[C@H]1C | / | / | / | / | / | -29
